Data published in PubChem BioAssay (EPA / NIEHS).
The source made the active and inactive calls. Rule for the calls: active = hit-call score of the fitted dose curve at least 0.9, where 1 is the maximum; inactive = score below 0.9.

Tests used:
[1] = ATG_CRE_CIS: Attagene CIS-FACTORIAL HepG2 Assay for human cAMP Responsive Element (CRE) binding protein 3 (AID 2282926); details: HepG2 CRE cis-reporter, Attagene multiplexed mRNA; actives raise or lower the signal
Procedure, shortened: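 Induced reporter mRNA from a CRE cis element, measured in HepG2 among many multiplexed units at 24 h. Detection used RT-PCR plus capillary electrophoresis of fluorescent fragments; DMSO served as negative control.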

[2] = molecular target: CCAAT/enhancer-binding protein beta (Homo sapiens) (UniProt P17676); assay: ATG_C_EBP_CIS: Attagene CIS-FACTORIAL HepG2 Assay for human CCAAT/Enhancer Binding Protein (C/EBP) beta (AID 2282927); details: HepG2 Attagene cis-factorial transcription factor reporter; actives raise or lower the signal
Procedure, shortened: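 Endogenous C/EBPb-driven reporter transcripts measured in transfected human HepG2 cells at 24 h via RT-PCR and capillary electrophoresis of labelled fragments. Activity fitted in both directions relative to DMSO baseline.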

[3] = ATG_CMV_CIS: Attagene CIS-FACTORIAL HepG2 Assay for human CMV (Internal Marker) (AID 2282928); details: HepG2 CMV promoter reporter, transcription factor profiling; actives raise or lower the signal;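 note: endpoint acts as a background internal control marker rather than a target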
Procedure, shortened: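 Readout: fluorescent reporter cDNA fragments separated by capillary electrophoresis after RT-PCR and HpaI cut. Cells: HepG2 carrying transfected cis-promoter reporter constructs, dosed 24 h. Endpoint serves as background internal-marker control, fit bidirectionally versus DMSO.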

[4] = ATG_DR4_LXR_CIS: Attagene CIS-FACTORIAL HepG2 Assay for human Liver X Receptor (LXR), DR4 submotif (AID 2282929); details: HepG2 Attagene DR4 cis-reporter, mRNA transcription; actives raise or lower the signal
Procedure, shortened: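 DR4 cis-reporter in HepG2, 24 h exposure. Detection: RT-PCR, 6-FAM labelling, CE fragment analysis. Endpoint fitted bidirectionally, DMSO = baseline.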

[5] = molecular target: Aryl hydrocarbon receptor (Homo sapiens) (UniProt P35869); assay: ATG_Ahr_CIS: Attagene CIS-FACTORIAL HepG2 Assay for human Aryl Hydrocarbon Receptor (Ahr) (AID 2282930); details: HepG2 AhR cis-factorial reporter transcription; actives raise or lower the signal
Procedure, shortened: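 Reporter mRNA levels, quantified by RT-PCR and fluorescent capillary electrophoresis, reflect endogenous AhR transcriptional activity in HepG2 cells carrying transfected cis-promoter reporter constructs. Readout at 24 h post-dose; gain or loss fitted against DMSO baseline.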

[6] = ATG_AP_1_CIS: Attagene CIS-FACTORIAL HepG2 Assay for human Activator Protein 1 (AP-1) (AID 2282931); details: HepG2 Attagene cis-factorial AP-1 reporter mRNA; actives raise or lower the signal
Procedure, shortened: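 Cis-regulated reporter units transiently expressed in HepG2 report endogenous transcription-factor activity. Signal: reporter mRNA at 24 h, via RT-PCR and fluorescent capillary electrophoresis. Endpoint derived by bidirectional fitting, DMSO as negative control.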

[7] = ATG_AP_2_CIS: Attagene CIS-FACTORIAL HepG2 Assay for human Activator Protein 2 (AP-2) (AID 2282932); details: HepG2 AP-2 cis-reporter, Attagene transcription factor profiling; actives raise or lower the signal
Procedure, shortened: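 Endogenous transcription factor activity is reported through transfected multiplex reporter constructs in HepG2, after 24 h of compound exposure. Transcripts were quantified by RT-PCR and capillary electrophoresis of fluorescent fragments. Bidirectional fit against DMSO.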

[8] = ATG_BRE_CIS: Attagene CIS-FACTORIAL HepG2 Assay for human Bone Morphogenetic Protein (BMP) Response Element (BRE) (AID 2282933); details: HepG2 BMP response element reporter, Attagene transcription factor profiling; actives raise or lower the signal
Procedure, shortened: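 Read-out: reporter mRNA induction quantified by RT-PCR and capillary electrophoresis after 24 h chemical exposure of transfected HepG2 cells. Endogenous factor activity on the BMP response element; gain or loss fitted against DMSO baseline.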

[9] = molecular target: Retinoic acid receptor alpha (Homo sapiens) (UniProt P10276); assay: ATG_DR5_RAR_CIS: Attagene CIS-FACTORIAL HepG2 Assay for human Retinoic Acid Receptor Alpha (RARE), DR5 submotif (AID 2282934); details: HepG2 Attagene cis-factorial RARE DR5 reporter, mRNA; actives raise or lower the signal
Procedure, shortened: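 Reporter transcripts from a DR5-regulated unit, measured via RT-PCR plus capillary electrophoresis, reflect endogenous RAR activity in transiently transfected human HepG2 liver cells. Exposure lasted 24 h; gain or loss of signal scored against DMSO.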

[10] = ATG_E_Box_CIS: Attagene CIS-FACTORIAL HepG2 Assay for human Enhancer Box (E-box) (AID 2282936); details: HepG2 E-box cis-reporter transcription, actives raise or lower the signal
Procedure, shortened: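 E-box-driven reporter transcripts measured in transiently transfected HepG2 after 24 h exposure: RNA reverse-transcribed, PCR-amplified, fluorescently labelled, digested and resolved by capillary electrophoresis. Gain or loss relative to DMSO.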

[11] = ATG_M_61_CIS: Attagene CIS-FACTORIAL HepG2 Assay for M61 Transcription Factor (Internal Marker) (AID 2282937); details: HepG2 Attagene CIS-FACTORIAL M61 internal marker reporter; actives raise or lower the signal
Procedure, shortened: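 Background-control endpoint: HepG2 cells with cis-regulated reporter constructs, 24 h exposure, reporter mRNA detected via fluorescent primer extension and capillary electrophoresis; values from bidirectional fitting with DMSO baseline.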

[12] = ATG_EGR_CIS: Attagene CIS-FACTORIAL HepG2 Assay for human Early Growth Response 1 (EGR1) (AID 2282938); details: HepG2 Attagene CIS-FACTORIAL EGR reporter mRNA; actives raise or lower the signal
Procedure, shortened: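 Endpoint derived by bidirectional fitting versus DMSO vehicle. Method: cis-promoter reporter units transfected into HepG2, 24 h dosing, RNA isolation, RT-PCR with 6-FAM primer extension and HpaI digestion, then capillary electrophoresis fluorescence detection.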

[13] = ATG_M_19_CIS: Attagene CIS-FACTORIAL HepG2 Assay for M19 Transcription Factor (Internal Marker) (AID 2282939); details: HepG2 Attagene CIS-FACTORIAL M19 internal marker reporter; actives raise or lower the signal
Procedure, shortened: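 Readout: fluorescent reporter-transcript fragments by capillary electrophoresis after RT-PCR. Human HepG2 liver cells carried transfected MRTU constructs reporting endogenous transcription-factor activity; exposure 24 h. Gain or loss of signal fitted relative to DMSO.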

[14] = ATG_Ets_CIS: Attagene CIS-FACTORIAL HepG2 Assay for human Erythroblast Transformation Specific (ETS) (AID 2282941); details: HepG2 ETS cis-reporter transcription, actives raise or lower the signal
Procedure, shortened: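 RT-PCR/capillary electrophoresis fluorescence read-out of reporter mRNA; HepG2 transient multi-reporter transfection; 24 h compound exposure; gain or loss of signal fitted bidirectionally relative to DMSO.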

[15] = molecular target: Hepatocyte nuclear factor 3-beta (Homo sapiens) (UniProt Q9Y261); assay: ATG_FoxA2_CIS: Attagene CIS-FACTORIAL HepG2 Assay for human Forkhead box A2 (FOXA2) (AID 2282942); details: HepG2 cis-reporter transcription factor activity, 24 h; actives raise or lower the signal
Procedure, shortened: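 Measured: reporter mRNA induction or loss in HepG2 transiently carrying multiple cis-regulated reporter units, 24 h after dosing. Quantified by RT-PCR plus capillary electrophoresis, normalised to DMSO.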

[16] = ATG_FoxO_CIS: Attagene CIS-FACTORIAL HepG2 Assay for human Forkhead box O (FoxO) (AID 2282943); details: HepG2 Attagene cis-reporter, FoxO element, mRNA; actives raise or lower the signal
Procedure, shortened: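 Endogenous transcription factor activity read from multiplexed cis-promoter reporter transcripts in transiently transfected HepG2, 24 h after dosing. Reporter RNA measured via RT-PCR plus capillary electrophoresis of FAM-labeled products; gain or loss relative to DMSO.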

[17] = ATG_GATA_CIS: Attagene CIS-FACTORIAL HepG2 Assay for human GATA Binding Protein (AID 2282944); details: HepG2 GATA cis-element reporter, Attagene multiplex mRNA; actives raise or lower the signal
Procedure, shortened: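 Read-out: fluorescent reporter mRNA fragments resolved by capillary electrophoresis after RT-PCR. Human liver HepG2 cells carried transiently transfected cis-regulated reporter constructs; chemicals incubated 24 h; gain or loss of signal fitted relative to DMSO.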

[18] = ATG_GLI_CIS: Attagene CIS-FACTORIAL HepG2 Assay for human Zinc Finger Protein GLI1 (AID 2282945); details: HepG2, Attagene cis-factorial reporter mRNA, GLI element; actives raise or lower the signal
Procedure, shortened: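 Bidirectional curve fits relative to DMSO, using reporter mRNA levels from RT-PCR plus capillary electrophoresis. Cells were HepG2 transiently carrying cis-regulated reporter constructs, harvested 24 h after dosing.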

[19] = molecular target: Transcription factor E2F1 (Homo sapiens) (UniProt Q01094); assay: ATG_E2F_CIS: Attagene CIS-FACTORIAL HepG2 Assay for human E2F Transcription Factor 1 (AID 2282935); details: HepG2 Attagene cis-reporter, E2F reporter RNA transcripts; actives raise or lower the signal
Procedure, shortened: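 Gain or loss of reporter transcript, fitted against DMSO, reflects E2F1-driven transcription. Transiently transfected HepG2 dosed 24 h before RNA isolation. Quantified by fluorescent RT-PCR products separated by capillary electrophoresis.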

Measured: AC50

Sequence of Retinoic acid receptor alpha (Homo sapiens) (P10276 whole entry, looked up): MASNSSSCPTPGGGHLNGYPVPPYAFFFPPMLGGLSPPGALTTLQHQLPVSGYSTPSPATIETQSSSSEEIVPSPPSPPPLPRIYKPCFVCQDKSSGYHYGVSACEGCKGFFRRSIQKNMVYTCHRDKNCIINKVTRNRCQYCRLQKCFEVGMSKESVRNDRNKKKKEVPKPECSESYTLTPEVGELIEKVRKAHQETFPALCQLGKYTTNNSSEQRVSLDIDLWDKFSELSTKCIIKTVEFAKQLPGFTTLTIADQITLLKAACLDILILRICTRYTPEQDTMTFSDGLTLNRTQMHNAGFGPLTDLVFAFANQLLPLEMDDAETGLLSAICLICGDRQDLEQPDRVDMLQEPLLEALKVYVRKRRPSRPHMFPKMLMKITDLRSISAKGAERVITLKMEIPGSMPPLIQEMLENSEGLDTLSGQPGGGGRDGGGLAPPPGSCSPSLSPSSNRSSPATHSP
Sequence of Hepatocyte nuclear factor 3-beta (Homo sapiens) (Q9Y261 whole entry, looked up): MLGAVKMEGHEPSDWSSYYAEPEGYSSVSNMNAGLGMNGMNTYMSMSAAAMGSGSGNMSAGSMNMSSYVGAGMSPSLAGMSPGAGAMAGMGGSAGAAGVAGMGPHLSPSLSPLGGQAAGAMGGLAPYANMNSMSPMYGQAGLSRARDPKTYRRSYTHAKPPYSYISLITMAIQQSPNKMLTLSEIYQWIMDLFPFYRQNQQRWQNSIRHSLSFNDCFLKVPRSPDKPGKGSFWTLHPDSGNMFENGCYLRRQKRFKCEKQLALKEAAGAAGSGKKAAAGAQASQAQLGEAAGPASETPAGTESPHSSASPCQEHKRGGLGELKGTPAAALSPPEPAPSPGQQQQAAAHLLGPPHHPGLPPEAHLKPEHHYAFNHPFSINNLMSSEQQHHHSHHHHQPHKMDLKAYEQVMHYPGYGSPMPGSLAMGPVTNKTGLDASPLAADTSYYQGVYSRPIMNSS
Sequence of Transcription factor E2F1 (Homo sapiens) (Q01094 whole entry, looked up): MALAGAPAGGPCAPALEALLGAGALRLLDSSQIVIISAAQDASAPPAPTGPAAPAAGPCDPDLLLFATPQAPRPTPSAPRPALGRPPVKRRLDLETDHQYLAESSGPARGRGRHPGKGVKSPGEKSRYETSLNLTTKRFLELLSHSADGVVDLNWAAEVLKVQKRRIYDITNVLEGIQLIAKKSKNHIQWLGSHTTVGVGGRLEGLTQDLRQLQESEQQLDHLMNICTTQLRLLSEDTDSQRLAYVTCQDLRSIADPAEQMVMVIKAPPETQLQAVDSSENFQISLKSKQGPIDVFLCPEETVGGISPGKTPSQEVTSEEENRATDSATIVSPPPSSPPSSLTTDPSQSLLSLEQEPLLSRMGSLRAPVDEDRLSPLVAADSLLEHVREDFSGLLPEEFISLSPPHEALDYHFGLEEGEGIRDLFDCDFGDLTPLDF
Sequence of Aryl hydrocarbon receptor (Homo sapiens) (P35869 whole entry, looked up): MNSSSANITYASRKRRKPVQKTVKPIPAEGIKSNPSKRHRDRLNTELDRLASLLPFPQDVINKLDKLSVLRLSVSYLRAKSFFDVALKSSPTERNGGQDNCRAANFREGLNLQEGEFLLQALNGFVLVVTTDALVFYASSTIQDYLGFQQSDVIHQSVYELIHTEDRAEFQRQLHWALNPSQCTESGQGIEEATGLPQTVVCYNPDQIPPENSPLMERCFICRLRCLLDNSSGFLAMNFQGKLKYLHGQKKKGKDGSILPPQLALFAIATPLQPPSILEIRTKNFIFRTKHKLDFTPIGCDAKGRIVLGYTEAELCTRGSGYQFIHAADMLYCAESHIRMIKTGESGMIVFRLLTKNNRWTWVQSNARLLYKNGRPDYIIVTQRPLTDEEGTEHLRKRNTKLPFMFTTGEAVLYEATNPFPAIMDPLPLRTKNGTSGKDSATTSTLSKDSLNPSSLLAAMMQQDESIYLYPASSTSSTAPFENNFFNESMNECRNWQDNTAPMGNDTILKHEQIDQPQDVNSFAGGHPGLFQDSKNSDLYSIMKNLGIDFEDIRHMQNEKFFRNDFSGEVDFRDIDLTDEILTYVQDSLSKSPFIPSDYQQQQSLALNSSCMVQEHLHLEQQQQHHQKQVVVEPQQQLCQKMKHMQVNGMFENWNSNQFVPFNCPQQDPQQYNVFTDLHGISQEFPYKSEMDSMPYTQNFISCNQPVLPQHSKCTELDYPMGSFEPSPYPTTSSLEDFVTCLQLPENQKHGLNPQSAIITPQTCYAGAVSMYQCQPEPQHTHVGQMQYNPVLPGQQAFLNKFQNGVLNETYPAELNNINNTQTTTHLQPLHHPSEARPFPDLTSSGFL
Sequence of CCAAT/enhancer-binding protein beta (Homo sapiens) (P17676 whole entry, looked up, the tested form may be a part): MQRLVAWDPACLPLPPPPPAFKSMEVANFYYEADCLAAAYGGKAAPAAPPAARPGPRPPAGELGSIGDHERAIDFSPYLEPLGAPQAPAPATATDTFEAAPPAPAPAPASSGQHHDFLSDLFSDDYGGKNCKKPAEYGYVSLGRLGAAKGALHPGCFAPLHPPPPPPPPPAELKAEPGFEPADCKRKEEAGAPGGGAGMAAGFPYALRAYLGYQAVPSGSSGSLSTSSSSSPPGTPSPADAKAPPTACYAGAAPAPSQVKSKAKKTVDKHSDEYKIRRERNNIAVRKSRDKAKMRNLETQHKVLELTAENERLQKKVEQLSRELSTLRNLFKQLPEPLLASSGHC

CCCCC(CC)COC(=O)c1ccc(O)cc1 (configuration not stated)
not listed: [19]
inactive: all other assays above

CN1CCOCC1
not listed: [15] | [18] | [19]
inactive: all other assays above

NC1CCCCC1N (configuration not stated)
not listed: [10]
inactive: all other assays above

Nc1ccc(NCCO)c([N+](=O)[O-])c1
active: [5] 7.19 µM
not listed: [19]
inactive: all other assays above

O=C1CCCC=CCCCCCCCCCC1
active: [3] 44.1 µM | [4] 33.4 µM | [6] 50.3 µM
not listed: [19]
inactive: all other assays above

CC1(C)CCC[C@]2(C)[C@H]3CCO[C@]3(C)CC[C@@H]12
active: [6] 151 µM
not listed: [10]
inactive: all other assays above

C=C[Si]1(C)O[Si](C)(C=C)O[Si](C)(C=C)O[Si](C)(C=C)O1 (configuration not stated)
active: [3] 51.7 µM | [4] 4.46 µM | [6] 36.1 µM
not listed: [10]
inactive: all other assays above

NCC1CCCC(CN)C1 (configuration not stated)
not listed: [19]
inactive: all other assays above
